According to paper PMC4336329 (PLoS ONE, 2015):
Hit rate of the full screen: of about 310,000 compounds, about 14,000 (4.5%) showed an effect of 50% or more. The effect is printed as a negative number. The list comes from a sample in which strong results are over-represented; it also holds similar structures and randomly drawn compounds.

The compounds below were run against human ether-à-go-go-related gene (hERG) potassium channel (human, UniProt Q12809) (assay: primary screen, population patch clamp on CHO cells stably expressing hERG; higher = less effect of the substance).
human ether-à-go-go-related gene (hERG) potassium channel, sequence (Q12809 whole entry, looked up): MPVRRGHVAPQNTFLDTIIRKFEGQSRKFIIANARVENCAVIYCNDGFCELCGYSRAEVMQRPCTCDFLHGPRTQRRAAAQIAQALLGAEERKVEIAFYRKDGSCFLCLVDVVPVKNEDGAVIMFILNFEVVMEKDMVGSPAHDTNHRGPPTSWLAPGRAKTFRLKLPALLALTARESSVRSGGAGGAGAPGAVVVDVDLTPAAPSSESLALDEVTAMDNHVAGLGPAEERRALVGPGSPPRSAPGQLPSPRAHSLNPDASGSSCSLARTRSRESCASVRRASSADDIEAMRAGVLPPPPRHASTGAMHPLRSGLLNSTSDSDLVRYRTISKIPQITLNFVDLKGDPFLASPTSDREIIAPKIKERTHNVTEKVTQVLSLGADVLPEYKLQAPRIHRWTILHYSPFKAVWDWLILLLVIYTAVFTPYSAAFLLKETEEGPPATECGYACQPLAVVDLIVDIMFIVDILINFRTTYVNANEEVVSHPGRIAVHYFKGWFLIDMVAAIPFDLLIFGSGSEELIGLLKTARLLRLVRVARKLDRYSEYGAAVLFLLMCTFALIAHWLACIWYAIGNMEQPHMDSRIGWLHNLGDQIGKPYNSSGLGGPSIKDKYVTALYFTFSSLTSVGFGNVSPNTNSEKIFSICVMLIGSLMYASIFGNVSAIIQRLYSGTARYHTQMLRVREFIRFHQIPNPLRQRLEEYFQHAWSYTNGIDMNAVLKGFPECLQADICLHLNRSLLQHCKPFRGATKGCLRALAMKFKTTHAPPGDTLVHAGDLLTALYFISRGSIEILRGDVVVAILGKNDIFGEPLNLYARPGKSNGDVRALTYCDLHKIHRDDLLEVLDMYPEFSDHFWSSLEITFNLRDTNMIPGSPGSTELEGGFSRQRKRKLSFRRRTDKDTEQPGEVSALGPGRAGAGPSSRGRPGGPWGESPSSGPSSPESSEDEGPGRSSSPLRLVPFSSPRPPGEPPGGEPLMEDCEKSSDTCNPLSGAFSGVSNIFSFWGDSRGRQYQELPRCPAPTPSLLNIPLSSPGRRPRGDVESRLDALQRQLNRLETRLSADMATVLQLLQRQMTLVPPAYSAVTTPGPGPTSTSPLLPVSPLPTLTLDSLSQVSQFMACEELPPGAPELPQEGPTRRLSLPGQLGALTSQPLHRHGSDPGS
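Further: peak tail current of the secondary pulse compared with the same well before compound.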

| SMILES | hERG current change (%, negative = inhibition) at 10uM |
| --- | --- |
| COc1cc(C(=O)NC2CC(C)(C)CC(C)(C)C2)ccc1OC1CCN(C(C)=O)CC1 | 6.2% |
| O=[N+]([O-])c1cccc(S(=O)(=O)Nc2ccc(S(=O)(=O)NCC3CCCO3)cc2)c1 (stereo not shown) | -0.96% |
| Cn1c(SCC(=O)Nc2nc3ccccc3s2)nnc1-c1ccccc1 | 10.3% |
| CC(C)(C)NC(=O)CSc1nc2ccccc2c(=O)[nH]1 | 11.7% |
| CNC(=S)NCC(O)c1ccc([N+](=O)[O-])cc1 (stereo not shown) | 5.5% |
| C=CCNC(=S)N1CCN(CCN=Cc2c(C)[nH]n(-c3ccc([N+](=O)[O-])cc3)c2=O)CC1 | -72.1% |
| Cc1ccc(-n2ncc(C(=O)Nc3cc(Cl)ccc3Cl)c2C2CCNCC2)cc1.Cl | -62% |
| CCCCN(C)C(=O)c1cc2c(Cl)nc3ccccc3c2s1 | -4.12% |
| CCN(Cc1nc2ccccc2c(=O)[nH]1)Cc1nc2cc(OC)c(OC)cc2c(=O)[nH]1 | 14.9% |
| CNC(=O)c1ccsc1NC(=O)C1CCCN1S(=O)(=O)c1cccs1 (stereo not shown) | 7.6% |
| CCCC(C)NCC(=O)Nc1ccccc1-c1ccccc1.O=C(O)C(=O)O (stereo not shown) | -21.5% |
| Cc1ccc2cc(/C=C/C(=O)c3ccco3)c(Cl)nc2c1 | 15.2% |
| C=CCN(c1ccccc1)S(=O)(=O)c1cccc(C(=O)O)c1 | 16% |
| O=C(NC(Cc1ccccc1)c1ccc2c(c1)OCCCO2)c1ccccc1 (stereo not shown) | 19.1% |
| CN(CC(=O)Nc1ccccc1Cl)C(=O)C1CCN(C(=O)c2ccc(Cl)cc2)CC1 | -35.1% |
| CCOC(=O)c1ccc(NC(=O)c2cc(C)nn2-c2ccccc2)cc1 | -7.01% |
| COc1cccc(OC)c1C(=O)Nc1ccc2c(c1)Cc1ccccc1-2 | 15.5% |
| O=C(NCC1CCN(Cc2ccc(Cl)cc2)CC1)C1CCCN(c2ncnc3c2nc2n3CCCCC2)C1 (stereo not shown) | -65.7% |
| Cc1ccc(N=C2C(=S)N(c3ccc(C)cc3)C(=N)N2/N=C/c2ccc(Cl)cc2)cc1 | -6.29% |
| CC(=O)N1CCN(c2ccnc3cc(Cl)ccc23)CC1 | -50.4% |
| CCCCCCNC(=O)N[C@@H](C(=O)NCCC[C@H]1CN2C(=NC[C@@H]2Cc2ccccc2)N1CCc1cccc(OC)c1)C(C)C | -18.7% |
| Cc1cccc(C(=O)NC2CCN(CC(=O)NCc3ccccc3F)CC2)c1 | -33.2% |

| SMILES | hERG current change (%, negative = inhibition) at 10uM |
| --- | --- |
| O=S(=O)(NCCCc1ccccc1)c1ccccc1 | 10.3% |
| Cc1ccc(OCC(=O)NNC(=O)C2CCN(c3ncccn3)CC2)cc1 | -18.6% |
| N#C/C(=C\c1ccc(N2CCOCC2)o1)C(=O)NCC1CCCO1 (stereo not shown) | -0.262% |
| CS(=O)(=O)N(Cc1ccccc1)c1ccc(C(=O)Nc2ccccc2Sc2ccccc2)cc1 | 1.8% |
| CC(C)CC12CN3CCN(CC(C3)C1O)C2 (stereo not shown) | -1.15% |
| Nc1nnnn1/N=C\c1ccc(Cl)c([N+](=O)[O-])c1 | 3.26% |
| Cc1cc(NC(=O)C2CCCN2C(=O)Nc2cccc(Cl)c2)ccc1-n1cnnn1 (stereo not shown) | -48.3% |
| CCC(C)(C)n1nnnc1C(c1cc(OC)ccc1OC)N1CCC(C(N)=O)CC1 (stereo not shown) | -1.9% |
| CCN1CCN(CC(=O)NC2CCCCC2)C(=O)C1=O | 1.65% |
| COc1cc(OC)cc(-c2nnc(SCc3c(F)cccc3Cl)o2)c1 | 0.324% |
| COc1cc(S(=O)(=O)NCCN2CCOCC2)ccc1-n1cnnn1 | 17.5% |
| Cn1c(CNc2nc3ccccc3n2CCN2CCCCC2)nc2ccccc21 | -65% |
| CCNC(=O)CSc1nc(-c2ccccc2)cs1 | -4.81% |
| CC(C)(C)OC(=O)N1CCC(CC2CC(c3ccc(Cl)cc3)=NO2)(C(=O)NCC2CCCCC2)CC1 (stereo not shown) | -19.5% |
| COc1cccc(C(=O)NC(C)c2cccc3ccccc23)c1OC (stereo not shown) | -10.4% |
| Cc1cc(-c2nn(-c3ccccc3F)cc2CN2CCN(c3ccccn3)CC2)c(C)s1 | 18.6% |
| CCN(c1ccccc1)S(=O)(=O)c1cccc(C(=O)NCC(c2cccs2)N2CCOCC2)c1 (stereo not shown) | -18.7% |
| CCN(CC)CCn1c(NCc2ccc(OC)cc2)nc2ccccc21 | -65.5% |
| CCCN1C(=O)/C(=c2\s/c(=C3\C=Cc4ccccc4N3CC)c(=O)n2-c2ccccc2)SC1=S | 8.95% |
| COc1ccc(-c2nc3c(=O)n(C)c(=O)[nH]c3n2CCc2ccccc2)cc1 | 22.1% |
| CC1CN(C)C(C)C/C1=N\Oc1ccc([N+](=O)[O-])cc1.Cl (stereo not shown) | -78.6% |
| COc1ccc(-c2cc(C(=O)Nc3cccnc3Cl)no2)cc1OC | 16.6% |

| SMILES | hERG current change (%, negative = inhibition) at 10uM |
| --- | --- |
| O=C(CNC(=S)N(CCCN1CCOCC1)Cc1cccs1)NC1CCCCC1 | -31.2% |
| c1ccc(CN2CCOCCOCCOCC2)cc1 | 15.6% |
| CCc1ccc(NC(=O)C(=O)NCCN2CCN(Cc3ccc([N+](=O)[O-])cc3)CC2)cc1 | -72.5% |
| Cc1ccc(C(CNS(=O)(=O)c2ccc(Br)cc2)N2CCN(C)CC2)cc1 (stereo not shown) | -72.4% |
| COc1ccccc1N1CCN(CCCNC(=O)Nc2ccccc2C)CC1 | -33.7% |
| N#CCSc1ccccc1NC(=O)COc1ccc(-c2nnco2)cc1 | -66.3% |
| CCOc1ccccc1N(CC(=O)NCCOC)C(=O)CCC(=O)Nc1ccccn1 | 19.6% |
| COc1ccc(C)cc1NC(=O)C1CCCN(S(=O)(=O)c2ccc3c(c2)CCCN3C(C)=O)C1 (stereo not shown) | -2.38% |
| CCOc1cc(C2NN=C(c3ccc(C)cc3)S2)ccc1O (stereo not shown) | 9.67% |
| CCOCCCNCc1cc(Cl)ccc1OCC.Cl | -11.8% |
| O=[N+]([O-])c1ccc(S(=O)(=O)N2CCC3(CC2)OCCN3S(=O)(=O)c2cccs2)cc1 | -50.4% |
| Cc1ccc2c(C)c(C(=O)N(Cc3ccncc3)CC3CCCO3)oc2c1C (stereo not shown) | -51.9% |
| CC(=O)Nc1ccc(C(=O)NNC(=O)c2cccc(C)c2)cc1 | -1.91% |
| O=C1OCCC1Sc1nnc(-c2cccs2)n1Cc1ccccc1 (stereo not shown) | -29.5% |
| Cc1cc(C)n2nc(SCCOc3ccccc3F)nc2n1 | -22.7% |
| CCC(OC(=O)c1ccco1)C(=O)NCc1ccc(OC)cc1 (stereo not shown) | -8.67% |
| CCCCn1c(-c2ccco2)n[nH]c1=S | 16.9% |
| COc1ccc(C=C(C#N)C#N)c(CSc2ccccn2)c1 | 1.19% |
| CCCOc1cccc(C(=O)Nc2ccc3c(c2)OCCO3)c1 | 0.786% |
| CN(CC(=O)Nc1cccc(C#N)c1)Cc1ccc(Cl)cc1 | -34.1% |
| CN(C)c1nc(N)ncc1-c1ccc(Oc2ccccc2)cc1 | 18% |
| CCc1cc2ccc(OC)cc2nc1SCC(=O)N1CCN(C(=O)c2ccco2)CC1 | -49.1% |

| SMILES | hERG current change (%, negative = inhibition) at 10uM |
| --- | --- |
| Cc1c(C(=O)Nc2c(F)cccc2F)sc2ncnc(N3CCN(c4ccccc4)CC3)c12 | -12.2% |
| COc1ccc2c(c1)C=C(CN1CCN(C3CCCC3)C(CCO)C1)CO2 (stereo not shown) | -68.2% |
| COc1ccc(S(=O)(=O)N2CCCC(C(=O)NCc3ccccc3)C2)cc1 (stereo not shown) | 23.7% |
| CCOC(=O)c1cc(-c2ccccc2)nc2c1c(C)nn2-c1ccccn1 | -6.42% |
| CCc1ccc(NC(=S)N(CCCN2CCOCC2)Cc2ccco2)cc1 | -12.6% |
| CCN1CCc2c(sc(NC(=O)C3CCCCC3)c2C(=O)OC)C1.Cl | -17.4% |
| CCC1=[N+](CC(=O)c2ccc(Br)cc2)CCn2c(C)ccc21.[Br-] | -6.76% |
| C=CCn1c(SCC(=O)NC2CC2)nc2sc(CC)cc2c1=O | -54.6% |
| OCC1(CCOc2ccccc2)CCN(Cc2cc(Cl)ccc2O)CC1 | -24.7% |
| NS(=O)(=O)c1ccc(CCNC(=O)c2cc(-c3ccccc3)nc3ccccc23)cc1 | -10.4% |
| O=C(Nc1cccc(Cl)c1)OCc1cn(-c2ccc(Cl)cc2)nn1 | 1.69% |
| CCN(CC(=O)NCc1cccs1)C(=O)c1cc(S(=O)(=O)N2CCCCC2)ccc1Cl | -40.2% |
| Cc1nn(Cc2ccc(C(=O)N3N=C(C(F)F)CC3(O)C(F)F)cc2)c(C)c1[N+](=O)[O-] (stereo not shown) | -62.9% |
| CCn1c(CNc2ccc(Cl)cc2)nnc1SCC(=O)OC1CCCCC1 | -37% |
| COc1ccc(C(=O)C2CCCN(Cc3ccc(C)s3)C2)cc1OC (stereo not shown) | -71.6% |
| COc1cccc(NC(=O)CN(C)C(=O)/C=C/c2cn(Cc3ccccc3)nc2-c2cccnc2)c1 | -59.4% |
| COc1ccc(C(=O)N2CCOCC2)cc1S(=O)(=O)N1CCCc2ccccc21 | -31.4% |
| CCOc1ccccc1N1CCN(CC(O)COc2ccc3c(C)cc(=O)oc3c2)CC1 (stereo not shown) | -53.1% |
| CN(Cc1ccccc1)S(=O)(=O)c1ccc(OCC(=O)Nc2cccc([N+](=O)[O-])c2)cc1 | -9.01% |
